Assay results as given in PubChem BioAssay AID2283160 (EPA ToxCast).
Results filed as inconclusive are left out. Activity calls are given as the source filed them. How the source made its calls: active means hit-call score of the fitted dose curve at least 0.9, where 1 is the maximum; inconclusive means response in the unintended direction; inactive means score below 0.9.

What follows are molecules tested against human Fibroblast Growth Factor Receptor 3 (FGFR3), FGFR3 (gene 2261) (UniProt P22607) (assay: NVS_ENZ_hFGFR3: NovaScreen (NVS) Enzymatic Assay for human Fibroblast Growth Factor Receptor 3 (FGFR3)).
Method: NVS_ENZ_hFGFR3 is a biochemical, single-readout assay that uses extracted gene-proteins in a cell-free assay. Measurements were taken 1 hour after chemical dosing in a 384-well plate.NVS_ENZ_hFGFR3 is one of one assay component(s) measured or calculated from the NVS_ENZ_hFGFR3 assay. It is designed to make measurements of enzyme activity, a form of enzyme reporter, as detected with fluorescence intensity signals by Fluorescence and electrophoretic mobility shift technology.Data from the assay component NVS_ENZ_hFGFR3 was analyzed into 1 assay endpoint. This assay endpoint, NVS_ENZ_hFGFR3, was analyzed in the positive analysis fitting direction relative to DMSO as the negative control and baseline of activity. Using a type of enzyme reporter, loss-of-signal activity can be used to understand changes in the enzymatic activity as they relate to the gene FGFR3. Furthermore, this assay endpoint can be referred to as a primary readout, because this assay has produced multiple assay endpoints where this one serves a enzymatic activity function. To generalize the intended target to other relatable targets, this assay endpoint is annotated to the kinase intended target family, where the subfamily is receptor tyrosine kinase.
Binding assays used specific radioligands (tritiated, iodinated) with non-radioactive competitive displacement ligands in agonist or antagonist protocols (as indicated) and various reference compounds and inhibitors to titrate specific binding to receptors and transporters. Most enzyme assays (CYPs, kinases, phosphatases, proteases, HDACs) used recombinant protein and specific substrates (fluorescence mostly, some colorimetric and radioactive) and inhibitors, followed by a biochemical separation of substrate and product. All assays for the biochemical HTS were initially run in duplicate at a single concentration (10 uM for CYP450 assays and 25 uM for all others). Assay-chemical combinations meeting a pre-defined threshold (e.g., 30% inhibition and other criteria defined below) were then run in singleton concentration-response format with maximum concentration of 20 uM for CYPs and 50 uM for all others. Each assay was run with positive and negative controls, and concurrent controls on every plate. The follow-up (secondary) screen tested active chemical-pairs in concentration series, as well as a few additional assays not tested in the primary screen, some selected negative inactives, and several cases re-run in the concentration series for confirmatory purposes.

human Fibroblast Growth Factor Receptor 3 (FGFR3), FGFR3 (gene 2261), sequence (P22607 whole entry, looked up): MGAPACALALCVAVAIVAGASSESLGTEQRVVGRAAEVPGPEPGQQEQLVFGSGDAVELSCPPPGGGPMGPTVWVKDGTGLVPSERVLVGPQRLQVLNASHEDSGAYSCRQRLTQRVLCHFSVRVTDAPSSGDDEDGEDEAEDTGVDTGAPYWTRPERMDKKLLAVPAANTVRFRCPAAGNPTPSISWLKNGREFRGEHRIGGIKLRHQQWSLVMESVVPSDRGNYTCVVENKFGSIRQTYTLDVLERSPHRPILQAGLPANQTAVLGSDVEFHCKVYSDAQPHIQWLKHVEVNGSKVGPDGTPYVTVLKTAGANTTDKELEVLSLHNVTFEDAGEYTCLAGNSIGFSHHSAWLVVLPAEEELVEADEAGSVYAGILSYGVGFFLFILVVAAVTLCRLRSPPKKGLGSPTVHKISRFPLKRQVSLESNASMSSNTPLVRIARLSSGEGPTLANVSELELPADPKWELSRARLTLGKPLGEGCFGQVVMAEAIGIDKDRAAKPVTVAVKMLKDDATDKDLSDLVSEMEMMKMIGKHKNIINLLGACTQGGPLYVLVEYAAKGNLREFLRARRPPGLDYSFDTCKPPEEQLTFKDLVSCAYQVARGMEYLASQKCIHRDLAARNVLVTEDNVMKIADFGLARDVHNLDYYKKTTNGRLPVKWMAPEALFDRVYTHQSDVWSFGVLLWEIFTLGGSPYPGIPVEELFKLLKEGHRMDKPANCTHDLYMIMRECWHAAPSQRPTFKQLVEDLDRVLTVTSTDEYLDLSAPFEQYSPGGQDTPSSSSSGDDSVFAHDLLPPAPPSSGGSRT

| SMILES | outcome | AC50 |
| --- | --- | --- |
| CSc1nnc(C(C)(C)C)c(=O)n1N | inactive |  |
| CCOc1cc(Oc2ccc(C(F)(F)F)cc2Cl)ccc1[N+](=O)[O-] | inactive |  |
| CC(Oc1cccc(Cl)c1)C(=O)O (stereo not given) | inactive |  |
| COP(=O)(OC)OC=C(Cl)Cl | inactive |  |
| CCCOc1nn(C(=O)NS(=O)(=O)c2ccccc2C(=O)OC)c(=O)n1C | inactive |  |
| CCCC1COC(Cn2cncn2)(c2ccc(Cl)cc2Cl)O1 (stereo not given) | inactive |  |
| CNC(=O)ON=C(SC)C(=O)N(C)C | inactive |  |
| CN(C)C(=S)SSC(=S)N(C)C | inactive |  |
| CN(C)[C@@H]1C(=O)C(C(N)=O)=C(O)[C@@]2(O)C(=O)C3=C(O)c4c(O)cccc4[C@@](C)(O)[C@H]3[C@H](O)[C@@H]12 |  | 14.5 µM (active) |
| CNC(=O)Oc1ccccc1OC(C)C | inactive |  |
| CCCC(=NOCC)C1=C(O)CC(CC(C)SCC)CC1=O (stereo not given) | inactive |  |
| S=C(S)NCCNC(=S)S.[Mn+2].[S-]C([S-])=NCCN=C([S-])[S-].[Zn+2] |  | 38.2 µM (active) |
| COCC(C)N(C(=O)CCl)c1c(C)csc1C (stereo not given) | inactive |  |
| CCCCN(CC)c1c([N+](=O)[O-])cc(C(F)(F)F)cc1[N+](=O)[O-] | inactive |  |
| S=C([S-])NCCNC(=S)[S-].[Mn+2] |  | 40.5 µM (active) |
